Screening results deposited in PubChem by Broad Institute.
Most compounds without a hit are left out; they make up all but 3.4% or so of the library.
HSF1 inh = HSF1 inhibition | NIH3T3-HGL HSE-luciferase, MG132-induced, luminescence 8 h; hits give low values | activity change, negative = inhibition, % at 7.5 µM (by protocol) | actives 0.77% (n = 300,000);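 active = more than half of replicate wells show activity change below -50%, luminescence cut by over half; inconclusive = some wells, but at most half, below -50%; inactive = no replicate well below -50%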;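 note: luciferase reports HSF-1 transcriptional activity via heat shock element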
HSF-1 act = increases HSF-1 driven luciferase reporter signal; actives 1.7% (n = 300,000); activation, % at 9 µM; NIH3T3-HGL HSF-1 luciferase reporter, MG132, 8 h; 100% = twice DMSO control signal;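 active = mean replicate activation of at least 50% with a set share of replicates each reaching 50%; inconclusive = only one of those two conditions met; inactive = mean below 50% and too few replicates reaching it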
Vif inh = blocks HIV Vif function; actives 0.35% (n = 340,000); inhibition, % at 7.49 µM; HEK293T cells, Vif self-association by quenched fluorescence, imaging, 24 h; in the data active = inhibition above about 50%, passing the limit was not always enough; inconclusive = no clear call, values can overlap the other calls; inactive = below about 31%
esBAF inh = blocks esBAF chromatin remodeling in mouse ES cells. Bmi1-luciferase knock-in reporter, 24 h; 100% = twice the neutral-well signal. reporter increase, % at 12.5 µM. actives 2% (n = 350,000); in the data active = activation above about 40%; inconclusive = no clear call, values can overlap the other calls;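 note: a rise in the Bmi1 reporter signal indicates esBAF inhibition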
Large screens that a line does not name were inactive.

CN(C)c1ccc(/C=N/NC(=O)c2ccc3c(c2)OCCO3)cc1	HSF1 inh -55
COc1ccc(-c2csc(NC(=O)Nc3ccccc3)n2)cc1	none
CN(C)CC(=O)N[C@@H]1CC[C@@H](CCNC(=O)Nc2ccc(C(F)(F)F)cc2)O[C@@H]1CO	none (no result: HSF1 inh, HSF-1 act, Vif inh)
COc1ccc(C(=O)NN=C2CCCC2)cc1	esBAF inh 45
Cc1ccc(Nc2ncc3c(n2)CC(C)CC3=O)c(C)c1 (configuration not stated)	HSF-1 act 59 (no result: esBAF inh)
CN(CC(=O)Nc1ccccc1Br)C(=O)COc1ccc2ccccc2c1	esBAF inh 41 (no result: HSF1 inh, HSF-1 act)
O=C(Nc1nc(-c2cccc(Br)c2)cs1)Oc1ccccc1	esBAF inh 45.4
Cc1ccc(-c2cc(NC(=O)CCl)n(-c3ccccc3)n2)cc1	HSF-1 act 65 (no result: Vif inh)
O=c1oc(CCCO)cc2ccc(C#CC3(O)CCCCC3)cc12	none (no result: HSF1 inh, HSF-1 act)
C[C@H](CO)N1C[C@H](C)[C@@H](CN(C)Cc2ccccc2)Oc2ccc(NC(=O)Cc3ccccc3)cc2CC1=O	none (no result: HSF1 inh, HSF-1 act, Vif inh)
CN(C(=O)c1ccco1)c1nc2c(s1)CCCC2	HSF-1 act 62.5
CC(=O)c1c(C)[nH]c(C(=O)COC(=O)COc2ccccc2F)c1C	none (no result: HSF1 inh, HSF-1 act)
CS(=O)(=O)Nc1ccc2c(c1)[C@H]1C[C@H](CC(=O)NCC3CC3)O[C@H](CO)[C@H]1O2	none (no result: HSF1 inh, HSF-1 act, Vif inh)
Cc1c(C(=O)OCC(=O)N2C(C)CCCC2C)oc2ccccc12 (configuration not stated)	esBAF inh 76
Cc1ccc(S(=O)(=O)N(C)C[C@@H]2OCCCC[C@@H](C)Oc3ccc(NS(=O)(=O)c4c(C)noc4C)cc3C(=O)N([C@H](C)CO)C[C@H]2C)cc1	none (no result: HSF1 inh, HSF-1 act, Vif inh)
O=c1/c(=C/c2ccco2)sc2n1CN(c1ccccc1)CN=2	none
C[C@H](O)C#Cc1cnc2c(c1)C(=O)N([C@H](C)CO)C[C@H](C)[C@@H](CN(C)Cc1ccccn1)O2	none (no result: HSF1 inh, HSF-1 act, Vif inh)
CCc1ccccc1NC(=O)CCS(=O)(=O)c1ccc(OC)cc1	HSF1 inh -79
C[C@@H]1CN([C@H](C)CO)C(=O)Cc2cc(NC(=O)Nc3ccc(F)cc3)ccc2O[C@@H]1CN(C)C(=O)Nc1ccc(C(F)(F)F)cc1	none (no result: HSF1 inh, HSF-1 act, Vif inh)
CCOC(=O)C1(Cc2ccccc2)CCN(Cc2csc(C(C)=O)c2)CC1	Vif inh 119
c1ccc(Oc2cccc(OCCn3cncn3)c2)cc1	HSF1 inh -57 (no result: esBAF inh)
CC(C)NC(=O)Nc1ccc2c(c1)CC(=O)N([C@@H](C)CO)C[C@@H](C)[C@H](CN(C)C(=O)NC(C)C)O2	none (no result: HSF1 inh, HSF-1 act, Vif inh)
CN(C)/N=C/C=C1\CCC/C(=C\c2ccc(F)c(F)c2)C1=O	HSF-1 act 115.5 (no result: esBAF inh)
Oc1ccc(/C=C/c2ccc3cccc(O)c3n2)cc1Br	esBAF inh 77
Cc1ccc(NC2CC(=O)N(Cc3ccccc3)C2=O)cc1 (configuration not stated)	HSF-1 act 56
COc1ccc(OC)c(NC(=O)CSc2nc3ccccc3cc2Cc2ccccc2)c1	HSF1 inh -54
CC(=O)N(C)C[C@H]1Oc2ncc(-c3cccnc3)cc2C(=O)N([C@H](C)CO)C[C@@H]1C	none (no result: HSF1 inh, HSF-1 act, Vif inh)
C[C@H](CO)N1C[C@H](C)[C@H](CN(C)C(=O)C2CCCCC2)OCCCC[C@H](C)Oc2ccc(NS(=O)(=O)c3cccs3)cc2C1=O	none (no result: HSF1 inh, HSF-1 act, Vif inh)
Cc1ccccc1C1CC(=O)Oc2cc(O)ccc21 (configuration not stated)	Vif inh 63 (no result: HSF1 inh, HSF-1 act)
O=c1c2ccccc2nc(-c2ccco2)n1Cc1ccccc1	esBAF inh 52
CS(=O)(=O)c1ccc(C(=O)OCc2nnc(-c3ccccc3)o2)cc1[N+](=O)[O-]	HSF-1 act 225 (no result: esBAF inh)
Cc1ccc(S(=O)(=O)N(C)C[C@H]2OCCCC[C@H](C)Oc3ccc(NC(=O)CCC(F)(F)F)cc3C(=O)N([C@@H](C)CO)C[C@@H]2C)cc1	none (no result: HSF1 inh, HSF-1 act, Vif inh)
COc1ccc(C(=O)C2CCCN(C(=O)Cn3nc(C)nc3C)C2)cc1F (configuration not stated)	none (no result: HSF1 inh, HSF-1 act, Vif inh)
O=c1[nH]c(COc2ccc(Cl)cc2Br)nc2ccccc12	HSF-1 act 61 (no result: esBAF inh)
Cc1ccc(C)c2[nH]c(=O)c(CCNC(=O)C(C)(C)C)cc12	HSF1 inh -85.8
CCCn1c(=N)c(C(=O)NCc2ccc3c(c2)OCO3)cc2c(=O)n3cccc(C)c3nc21	Vif inh 92.5
CCCc1ccc(OCc2ccc(C(=O)OC)o2)c(OC)c1	esBAF inh 43.1
COc1ccc(-c2coc3cc(O[C@@H]4O[C@H](CO)[C@@H](O)[C@H](O)[C@H]4O)c(OC)cc3c2=O)cc1	esBAF inh 46.6 (no result: HSF1 inh, HSF-1 act)
Cc1cc(C(=O)Nc2ccc3c(c2)C(=O)N(C)[C@@H]2CC[C@H](CC(=O)N[C@@H](C)c4ccccc4)O[C@@H]2CO3)no1	none (no result: HSF1 inh, HSF-1 act, Vif inh)
CCCc1nc2nc(C)c(NS(=O)(=O)c3ccc(C(C)(C)C)cc3)c(=O)n2[nH]1	none
C=CCc1cccc(CNc2nc3ccccc3n2CCC)c1O	HSF-1 act 149
c1ccc(Cn2c(-c3ccco3)nc3nc4ccccc4nc32)cc1	HSF-1 act 90 (no result: esBAF inh)
CS(=O)(=O)N1[C@H](C#N)[C@H](c2ccc(C#CC3CCCCC3)cc2)[C@@H]1CO	none (no result: HSF1 inh, HSF-1 act, Vif inh)
Cc1noc(C)c1NC(=O)N(C)C[C@@H]1Oc2c(NS(=O)(=O)c3cccs3)cccc2C(=O)N([C@H](C)CO)C[C@@H]1C	none (no result: HSF1 inh, HSF-1 act, Vif inh)
C=CCNCCOCCSc1ccc(Cl)cc1	HSF-1 act 52 (no result: esBAF inh)
CCC(=O)N[C@H]1CC[C@@H](CC(=O)NCc2ccccc2F)O[C@H]1CO	none (no result: HSF1 inh, HSF-1 act, Vif inh)
Nc1cccc(Oc2ccc3c(c2)C(=O)N(CC2CCCO2)C3=O)c1 (configuration not stated)	esBAF inh 49.7 (no result: HSF1 inh, HSF-1 act)
O=C(O)COc1ccccc1/C=N/NC(=O)c1cc(-c2ccc(Cl)cc2)nc2ccccc12	none (no result: Vif inh)
CCOC(=O)c1c(C)[nH]c(C(=O)Nc2ccc(C)c(Cl)c2)c1C	HSF-1 act 63.3 (no result: Vif inh, esBAF inh)
COc1cc(Br)cc2cc(C(=O)OC3CCN(C)CC3)c(=O)oc12	none
C[C@@H]1CN([C@@H](C)CO)C(=O)Cc2cc(NC(=O)CCC(F)(F)F)ccc2O[C@@H]1CN(C)C(=O)Nc1ccc(F)cc1	none (no result: HSF1 inh, HSF-1 act, Vif inh)
CCCN1CCC(=O)N(CCSc2ccccc2)CC1	none
CC(C)NC(=O)Nc1cccc2c1O[C@@H](CN(C)C(=O)Nc1ccc3c(c1)OCO3)[C@@H](C)CN([C@H](C)CO)C2=O	none (no result: HSF1 inh, HSF-1 act, Vif inh)
COc1ccccc1C(=O)Nc1ccc2c(c1)OC[C@@H](C)N(CC1CC1)C[C@@H](C)[C@@H](OC)CN(C)C2=O	none (no result: HSF1 inh, HSF-1 act, Vif inh)
O=C(/C=C/Nc1ccc(F)cc1)c1ccc(Br)cc1	HSF-1 act 65 (no result: esBAF inh)
COc1ccc(C(=O)/C=C/Nc2ccccn2)c(OC)c1	HSF-1 act 74.0 (no result: esBAF inh)
CCOC(=O)C(Nc1ccc2ccccc2c1)C(=O)OCC	HSF-1 act 59 (no result: esBAF inh)
Cn1ccnc1C1CCCCN1C(=O)c1cc(COc2ccc(F)cc2Cl)on1 (configuration not stated)	HSF1 inh -77 (no result: esBAF inh)
O=C(c1cc(COc2ccc(F)cc2Cl)on1)N1CC[C@@H]2CCCC[C@H]2C1	none
O=C(NCC[C@H]1CC[C@@H](NC(=O)C2CCOCC2)[C@@H](CO)O1)c1cc(Cl)cc(Cl)c1	none (no result: HSF1 inh, HSF-1 act, Vif inh)
Cc1c(C(=O)Nc2ccc3c(c2)OCCO3)sc2nc(-c3ccccc3)cn12	none
COc1ccc(S(=O)(=O)Nc2ccc3c(c2)C(=O)N([C@@H](C)CO)C[C@H](C)[C@@H](CN(C)S(=O)(=O)c2c(C)noc2C)OCCCC[C@H](C)O3)cc1	none (no result: HSF1 inh, HSF-1 act, Vif inh)
